Activity calls are given as the source filed them. Unless noted, how the calls were made is not given here.
Columns and labels:
[1] = HepG2 liver cancer cell viability effects, profiling panel, resazurin fluorescence, 24 h, PK04 Diversity Set (AID 1172); settings: higher = more signal
[2] = basal S. cerevisiae growth modulation, no modifier, primary screen, OD600, strain BY4716, 24 h, basal condition (AID 1173); settings: OD600, 24 h, higher = more signal, called active from +8 up or from −8 down
[3] = MM1S myeloma cell viability, profiling panel, resazurin fluorescence, basal, 24 h, PK04 Diversity Set (AID 1174); settings: higher = more signal, called active from +8 up or from −8 down;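 further: MM1S multiple myeloma cell line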
[4] = biological target: Dihydroorotate dehydrogenase (quinone), mitochondrial (Plasmodium falciparum (isolate 3D7)) (UniProt Q08210); experiment: PfDHODH enzyme inhibitors, primary screen, biochemical, C-terminal His tag, absorbance 600 nm (AID 1175); settings: DCIP absorbance 600 nm, higher = more signal, called active from +8 up or from −8 down;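 further: recombinant parasite enzyme with a five histidine tag at its C terminus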
[5] = P. aeruginosa biofilm formation inhibitors, primary screen, strain PAO1, LB-PBS medium, absorbance 600 nm (AID 1176); settings: P. aeruginosa PAO1 growth/biofilm, A600, 12 h; higher = more signal
[6] = S. cerevisiae RM11-1a growth modifiers, primary screen, strain RM11-1a, OD600, basal, 24 h (AID 1177); settings: OD600, 24 h, higher = more signal, called active from +8 up or from −8 down;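 further: cultures grown under basal conditions with no added stressor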
[7] = E. coli acrAB mutant growth effects, primary screen, E. coli filamentation inducers, strain DRC39, OD650, 24 h (AID 1178); settings: higher = more signal, called active from +8 up or from −8 down;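 further: growth measured as culture turbidity by optical density at 650 nm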
[8] = E. coli acrAB mutant growth effects, primary screen, E. coli filamentation inducers, strain DRC39, OD650, 48 h (AID 1179);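 further: screen aims at cell division blockers that make cells filament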; settings: E. coli DRC39 delta-acrAB growth, higher = more signal, called active from +8 up or from −8 down
[9] = RPMI8226 myeloma cell viability, profiling panel, resazurin fluorescence, basal, 24 h, PK04 Diversity Set (AID 1180); settings: higher = more signal;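 further: RPMI8826 multiple myeloma cell line at 5000 cells per well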
[10] = biological target: E3 ubiquitin-protein ligase XIAP (Homo sapiens) (UniProt P98170); experiment: XIAP binders, primary screen, biophysical, small-molecule microarray, fluorescence 635 nm (AID 1181); settings: small-molecule microarray binding, higher = more signal;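 further: score merges 667 nm emission and signal to noise over triplicate slides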
[11] = tested on: XIP peptide (Xip251-270) binding; experiment: small-molecule binders of XIP peptide, primary screen, biochemical, small-molecule microarray, fluorescence 635/667 nm, 0.1 µg/mL protein (AID 1182); settings: fluorescent protein binding, 635 nm, higher = more signal, called active from +8 up or from −8 down
[12] = tested on: XIP peptide (Xip251-270); experiment: small-molecule binders of XIP peptide, primary screen, biochemical, small-molecule microarray, fluorescence 635/667 nm, 0.5 µg/mL protein (AID 1183); settings: small-molecule microarray binding, fluorescence 635 nm; higher = more signal
[13] = Plasmodium falciparum growth inhibition, primary screen, strain 3D7, DAPI fluorescence, 100 nL (AID 1184);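 further: parasites grown inside human red blood cells in medium with human serum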; settings: P. falciparum 3D7 growth, 3 d, higher = more signal
[14] = biological target: Homeobox protein Hox-A13 (Mus musculus) (UniProt Q62424); experiment: inhibitors of HoxA13-DNA binding, primary screen, biochemical, fluorescence polarization, labeled oligonucleotide (AID 1185); settings: 15 min, higher = more signal, called active from +8 up or from −8 down
[15] = inhibitors of hydroxyurea-induced Chk1 phosphorylation, primary screen, imaging, HeLa, phospho-Chk1 antibody, percent positive cells (AID 1186); settings: hydroxyurea-induced phospho-Chk1 immunofluorescence imaging, higher = more signal
[16] = inhibitors of hydroxyurea-induced Chk1 phosphorylation, primary screen, imaging, HeLa, phospho-Chk1 nuclear intensity (AID 1187); settings: hydroxyurea-induced phospho-Chk1 immunofluorescence imaging, higher = more signal

Chain of E3 ubiquitin-protein ligase XIAP (Homo sapiens) (P98170 whole entry, looked up): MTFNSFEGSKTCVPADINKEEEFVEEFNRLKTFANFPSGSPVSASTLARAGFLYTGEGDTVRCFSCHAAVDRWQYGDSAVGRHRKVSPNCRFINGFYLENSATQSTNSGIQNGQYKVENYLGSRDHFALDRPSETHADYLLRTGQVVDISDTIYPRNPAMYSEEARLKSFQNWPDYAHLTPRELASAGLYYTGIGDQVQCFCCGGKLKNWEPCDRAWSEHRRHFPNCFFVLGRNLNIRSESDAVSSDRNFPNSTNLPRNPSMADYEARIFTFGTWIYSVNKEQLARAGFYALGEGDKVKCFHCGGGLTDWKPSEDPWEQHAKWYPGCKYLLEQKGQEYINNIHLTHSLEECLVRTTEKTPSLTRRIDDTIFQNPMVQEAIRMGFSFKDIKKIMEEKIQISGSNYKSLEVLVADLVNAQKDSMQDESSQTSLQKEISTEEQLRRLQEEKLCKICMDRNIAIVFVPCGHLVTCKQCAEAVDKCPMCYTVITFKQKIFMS
Chain of Homeobox protein Hox-A13 (Mus musculus) (Q62424 whole entry, looked up): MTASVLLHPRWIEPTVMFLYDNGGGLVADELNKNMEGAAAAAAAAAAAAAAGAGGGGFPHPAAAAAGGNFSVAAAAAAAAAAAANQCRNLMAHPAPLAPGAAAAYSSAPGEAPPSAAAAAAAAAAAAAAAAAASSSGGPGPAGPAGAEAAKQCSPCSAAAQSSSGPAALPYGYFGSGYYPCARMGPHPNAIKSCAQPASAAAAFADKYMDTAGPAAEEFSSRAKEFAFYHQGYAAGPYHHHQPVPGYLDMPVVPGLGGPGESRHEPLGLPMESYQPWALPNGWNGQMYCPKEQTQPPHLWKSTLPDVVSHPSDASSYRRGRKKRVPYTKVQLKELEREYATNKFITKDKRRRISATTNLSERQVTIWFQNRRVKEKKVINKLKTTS
Chain of Dihydroorotate dehydrogenase (quinone), mitochondrial (Plasmodium falciparum (isolate 3D7)) (Q08210 whole entry, looked up): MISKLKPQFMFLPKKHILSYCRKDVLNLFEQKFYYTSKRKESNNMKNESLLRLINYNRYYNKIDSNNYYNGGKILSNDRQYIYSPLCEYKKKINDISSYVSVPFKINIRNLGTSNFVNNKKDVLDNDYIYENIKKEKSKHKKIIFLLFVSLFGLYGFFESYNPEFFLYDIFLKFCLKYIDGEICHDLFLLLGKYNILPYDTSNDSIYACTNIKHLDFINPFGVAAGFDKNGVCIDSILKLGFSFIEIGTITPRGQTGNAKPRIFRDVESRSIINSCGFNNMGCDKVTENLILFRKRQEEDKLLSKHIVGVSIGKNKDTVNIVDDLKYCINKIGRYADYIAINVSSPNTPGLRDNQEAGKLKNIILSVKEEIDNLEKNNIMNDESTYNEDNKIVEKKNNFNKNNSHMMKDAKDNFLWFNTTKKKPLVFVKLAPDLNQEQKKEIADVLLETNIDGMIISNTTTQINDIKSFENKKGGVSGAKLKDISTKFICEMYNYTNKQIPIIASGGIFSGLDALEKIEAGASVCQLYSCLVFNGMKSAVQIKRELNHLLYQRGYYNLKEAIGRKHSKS

Compound: COC(=O)[C@@]1(Cc2ccccc2N=[N+]=[N-])COC(c2ccc(OCCCO)cc2)=N1
- z-score [1]: -0.799
- z-score [2]: -10.7 (active)
- z-score [3]: -1.43 (inactive)
- composite z-score [4]: 0.215 (inactive)
- z-score [5]: 0.907 (inactive)
- z-score [6]: 1.42 (inactive)
- z-score [7]: -0.993 (inactive)
- z-score [8]: -1.46 (inactive)
- z-score [9]: -0.496
- composite z-score [10]: 0.0593
- composite z-score [11]: 1.25 (inactive)
- composite z-score [12]: 0.66
- z-score [13]: -0.82
- z-score [14]: -5.06 (inactive)
- z-score [15]: 0.428 (inactive)
- z-score [16]: 0.135 (inactive)

Compound: CC(=O)C1=CCC(c2ccccc2)N(S(=O)(=O)c2ccc(C)cc2)C1 (centres undefined)
- z-score [1]: -0.0399
- z-score [2]: 0.832 (inactive)
- z-score [3]: -0.551 (inactive)
- composite z-score [4]: 0.746 (inactive)
- z-score [5]: 0.533 (inactive)
- z-score [6]: 0.227 (inactive)
- z-score [7]: 0.422 (inactive)
- z-score [8]: 0.0116 (inactive)
- z-score [9]: -0.809
- composite z-score [10]: -0.0773
- composite z-score [11]: 0.651 (inactive)
- composite z-score [12]: 0.473
- z-score [13]: -1.33
- z-score [14]: -3.89 (inactive)
- z-score [15]: 0.532 (inactive)
- z-score [16]: 0.216 (inactive)

Compound: O=C1O[C@@H](c2ccccc2)[C@@H](c2ccccc2)N2[C@@H](c3ccc(OCCO)cc3)[C@]3(C(=O)Nc4ccccc43)[C@@H](C(=O)Nc3nc4ccccc4s3)[C@H]12
- z-score [1]: -0.489
- z-score [2]: 0.0135 (inactive)
- z-score [3]: -1.52 (inactive)
- composite z-score [4]: -0.308 (inactive)
- z-score [5]: 3.18 (inactive)
- z-score [6]: 1.97 (inactive)
- z-score [7]: -0.595 (inactive)
- z-score [8]: 0.29 (inactive)
- z-score [9]: -1.55
- composite z-score [10]: 0.148
- composite z-score [11]: 0.615 (inactive)
- composite z-score [12]: 0.841
- z-score [13]: -0.161
- z-score [14]: 2.18 (inactive)
- z-score [15]: -0.469 (inactive)
- z-score [16]: -0.781 (inactive)

Compound: COCCCNC(=O)[C@@]1(CCC(=O)OC(C)(C)C)N=C(c2ccc(OCCCO)cc2)O[C@H]1c1ccccc1CN=[N+]=[N-]
- z-score [1]: 0.495
- z-score [2]: -0.78 (inactive)
- z-score [3]: -0.0488 (inactive)
- composite z-score [4]: -0.256 (inactive)
- z-score [5]: -0.167 (inactive)
- z-score [6]: 0.424 (inactive)
- z-score [7]: 0.481 (inactive)
- z-score [8]: -0.28 (inactive)
- z-score [9]: 0.423
- composite z-score [10]: -0.212
- composite z-score [11]: 0.748 (inactive)
- composite z-score [12]: 0.761
- z-score [13]: -1.99
- z-score [14]: -5.33 (inactive)
- z-score [15]: -0.376 (inactive)
- z-score [16]: -0.101 (inactive)

Compound: CCOC(=O)C1=CCC(c2ccc([N+](=O)[O-])cc2)N(S(=O)(=O)c2ccc(C)cc2)C1 (centres undefined)
- z-score [1]: 0.291
- z-score [2]: 2.15 (inactive)
- z-score [3]: -1.1 (inactive)
- composite z-score [4]: 0.774 (inactive)
- z-score [5]: -0.116 (inactive)
- z-score [6]: 2.42 (inactive)
- z-score [7]: -0.627 (inactive)
- z-score [8]: -0.418 (inactive)
- z-score [9]: -1.5
- composite z-score [10]: -0.0513
- composite z-score [11]: -0.15 (inactive)
- composite z-score [12]: 0.27
- z-score [13]: -1.3
- z-score [14]: -1.24 (inactive)
- z-score [15]: -0.021 (inactive)
- z-score [16]: 0.144 (inactive)

Compound: C=CCN1C(=O)[C@]2(O[C@H](CCO)[C@@H]([Si](C)(C)c3ccc(OC)cc3)[C@@H]2C)c2cc(NC(=O)[C@H](C)O)ccc21
- z-score [1]: -0.646
- z-score [2]: -0.151 (inactive)
- z-score [3]: -1.43 (inactive)
- composite z-score [4]: 0.235 (inactive)
- z-score [5]: 0.0943 (inactive)
- z-score [6]: 2.79 (inactive)
- z-score [7]: -0.483 (inactive)
- z-score [8]: -0.955 (inactive)
- z-score [9]: -2.8
- composite z-score [10]: 0.0223
- composite z-score [11]: 1.46 (inactive)
- composite z-score [12]: 0.822
- z-score [13]: -2.74
- z-score [14]: -5.5 (inactive)
- z-score [15]: 1.42 (inactive)
- z-score [16]: 0.436 (inactive)

Compound: COC(=O)[C@]1(Cc2ccccc2N=[N+]=[N-])N=C(c2ccc(OCCCO)cc2)O[C@@H]1c1ccccc1N=[N+]=[N-]
- z-score [1]: -3.41
- z-score [2]: -0.569 (inactive)
- z-score [3]: -6.71 (inactive)
- composite z-score [4]: 0.519 (inactive)
- z-score [5]: 0.755 (inactive)
- z-score [6]: -0.0599 (inactive)
- z-score [7]: 0.2 (inactive)
- z-score [8]: -0.54 (inactive)
- z-score [9]: -7
- composite z-score [10]: 0.165
- composite z-score [11]: 0.404 (inactive)
- composite z-score [12]: 0.614
- z-score [13]: -2.09
- z-score [14]: -2.31 (inactive)
- z-score [15]: -0.53 (inactive)
- z-score [16]: -0.923 (inactive)

Compound: CCCCCCc1nc(CCCc2cc3c(c(CCCCCC)n2)[Si](C(C)C)(C(C)C)OC3)cc2c1[Si](C(C)C)(C(C)C)OC2
- z-score [1]: -0.0097
- z-score [2]: -0.528 (inactive)
- z-score [3]: 0.129 (inactive)
- composite z-score [4]: -2.32 (inactive)
- z-score [5]: 0.374 (inactive)
- z-score [6]: 0.539 (inactive)
- z-score [7]: -0.214 (inactive)
- z-score [8]: -0.728 (inactive)
- z-score [9]: -0.655
- composite z-score [10]: -0.0829
- composite z-score [11]: -0.53 (inactive)
- composite z-score [12]: -0.442
- z-score [13]: -2.33
- z-score [14]: -5.85 (inactive)
- z-score [15]: 0.28 (inactive)
- z-score [16]: 0.382 (inactive)

Compound: N[C@@H](Cc1ccccc1)Cn1cc(-c2ccccc2)nn1
- z-score [1]: -0.473
- z-score [2]: -2.26 (inactive)
- z-score [3]: -0.29 (inactive)
- composite z-score [4]: 1.11 (inactive)
- z-score [5]: 0.444 (inactive)
- z-score [6]: -0.519 (inactive)
- z-score [7]: 0.405 (inactive)
- z-score [8]: -0.679 (inactive)
- z-score [9]: -0.587
- composite z-score [10]: -0.377
- composite z-score [11]: -0.259 (inactive)
- composite z-score [12]: -0.533
- z-score [13]: 0.942
- z-score [14]: -0.823 (inactive)
- z-score [15]: 0.201 (inactive)
- z-score [16]: 0.117 (inactive)

Source: PubChem BioAssay
